What was measured:
[1] = target: T1, Ephrin type-B receptor 1 (Homo sapiens) (UniProt P54762); conditions: at 10 µM
T1 sequence (whole entry): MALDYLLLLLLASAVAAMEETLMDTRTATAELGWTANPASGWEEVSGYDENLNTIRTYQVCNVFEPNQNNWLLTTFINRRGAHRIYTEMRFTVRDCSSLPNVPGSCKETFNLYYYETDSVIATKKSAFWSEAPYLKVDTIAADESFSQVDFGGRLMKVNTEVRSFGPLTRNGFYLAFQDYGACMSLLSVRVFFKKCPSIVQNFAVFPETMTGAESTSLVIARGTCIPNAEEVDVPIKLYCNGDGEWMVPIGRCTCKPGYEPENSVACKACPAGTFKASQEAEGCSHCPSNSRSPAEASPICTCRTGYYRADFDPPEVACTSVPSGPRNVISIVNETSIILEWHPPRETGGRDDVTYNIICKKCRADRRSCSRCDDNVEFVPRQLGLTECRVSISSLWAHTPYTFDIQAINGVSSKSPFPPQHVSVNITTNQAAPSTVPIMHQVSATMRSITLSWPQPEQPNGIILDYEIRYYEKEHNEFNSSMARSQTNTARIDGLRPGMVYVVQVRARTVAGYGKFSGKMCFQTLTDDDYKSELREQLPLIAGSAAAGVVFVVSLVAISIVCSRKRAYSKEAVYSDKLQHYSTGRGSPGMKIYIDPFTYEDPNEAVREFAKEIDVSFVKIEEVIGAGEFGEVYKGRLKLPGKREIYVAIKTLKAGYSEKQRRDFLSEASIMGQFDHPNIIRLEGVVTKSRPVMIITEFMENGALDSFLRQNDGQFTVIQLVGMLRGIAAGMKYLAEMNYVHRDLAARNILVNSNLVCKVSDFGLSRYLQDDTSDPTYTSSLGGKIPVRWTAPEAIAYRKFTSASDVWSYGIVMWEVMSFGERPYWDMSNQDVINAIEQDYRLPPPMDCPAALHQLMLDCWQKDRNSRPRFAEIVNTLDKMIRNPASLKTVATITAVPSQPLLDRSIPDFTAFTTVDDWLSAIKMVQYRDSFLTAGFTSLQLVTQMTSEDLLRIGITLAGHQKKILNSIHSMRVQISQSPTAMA

[2] = target: T2, Ephrin type-B receptor 2 (Homo sapiens) (UniProt P29323); conditions: at 1 µM
T2 sequence (whole entry): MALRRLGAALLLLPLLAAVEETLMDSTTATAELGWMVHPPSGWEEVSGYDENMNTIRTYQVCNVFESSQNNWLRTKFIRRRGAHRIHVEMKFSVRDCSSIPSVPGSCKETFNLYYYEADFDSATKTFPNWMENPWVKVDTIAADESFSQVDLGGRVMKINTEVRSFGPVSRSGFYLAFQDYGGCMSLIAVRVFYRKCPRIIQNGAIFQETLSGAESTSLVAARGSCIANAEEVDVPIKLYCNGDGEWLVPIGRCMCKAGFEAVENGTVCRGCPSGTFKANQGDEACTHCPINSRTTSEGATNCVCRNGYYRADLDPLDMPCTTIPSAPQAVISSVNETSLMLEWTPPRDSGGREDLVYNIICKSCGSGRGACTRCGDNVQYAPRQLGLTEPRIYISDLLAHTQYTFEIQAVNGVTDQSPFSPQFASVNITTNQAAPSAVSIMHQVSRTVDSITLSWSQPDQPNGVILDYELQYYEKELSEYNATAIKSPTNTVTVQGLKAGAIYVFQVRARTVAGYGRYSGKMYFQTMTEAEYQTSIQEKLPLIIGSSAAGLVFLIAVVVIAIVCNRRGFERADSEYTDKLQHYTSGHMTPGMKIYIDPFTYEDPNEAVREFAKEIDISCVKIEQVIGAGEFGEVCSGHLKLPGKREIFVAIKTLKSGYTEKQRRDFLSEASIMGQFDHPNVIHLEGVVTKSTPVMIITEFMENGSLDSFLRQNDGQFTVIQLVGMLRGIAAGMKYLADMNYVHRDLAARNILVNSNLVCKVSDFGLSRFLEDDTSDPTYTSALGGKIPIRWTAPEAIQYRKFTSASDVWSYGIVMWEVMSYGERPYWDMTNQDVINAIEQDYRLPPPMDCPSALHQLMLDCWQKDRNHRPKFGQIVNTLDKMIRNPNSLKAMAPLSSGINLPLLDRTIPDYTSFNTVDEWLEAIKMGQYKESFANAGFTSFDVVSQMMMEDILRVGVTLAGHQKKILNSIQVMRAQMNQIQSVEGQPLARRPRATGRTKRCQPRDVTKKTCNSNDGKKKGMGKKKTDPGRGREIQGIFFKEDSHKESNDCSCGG

[3] = target: T2, Ephrin type-B receptor 2 (Homo sapiens); conditions: at 10 µM
[4] = target: T3, Ephrin type-B receptor 3 (Homo sapiens) (UniProt P54753); conditions: at 1 µM
T3 sequence (whole entry): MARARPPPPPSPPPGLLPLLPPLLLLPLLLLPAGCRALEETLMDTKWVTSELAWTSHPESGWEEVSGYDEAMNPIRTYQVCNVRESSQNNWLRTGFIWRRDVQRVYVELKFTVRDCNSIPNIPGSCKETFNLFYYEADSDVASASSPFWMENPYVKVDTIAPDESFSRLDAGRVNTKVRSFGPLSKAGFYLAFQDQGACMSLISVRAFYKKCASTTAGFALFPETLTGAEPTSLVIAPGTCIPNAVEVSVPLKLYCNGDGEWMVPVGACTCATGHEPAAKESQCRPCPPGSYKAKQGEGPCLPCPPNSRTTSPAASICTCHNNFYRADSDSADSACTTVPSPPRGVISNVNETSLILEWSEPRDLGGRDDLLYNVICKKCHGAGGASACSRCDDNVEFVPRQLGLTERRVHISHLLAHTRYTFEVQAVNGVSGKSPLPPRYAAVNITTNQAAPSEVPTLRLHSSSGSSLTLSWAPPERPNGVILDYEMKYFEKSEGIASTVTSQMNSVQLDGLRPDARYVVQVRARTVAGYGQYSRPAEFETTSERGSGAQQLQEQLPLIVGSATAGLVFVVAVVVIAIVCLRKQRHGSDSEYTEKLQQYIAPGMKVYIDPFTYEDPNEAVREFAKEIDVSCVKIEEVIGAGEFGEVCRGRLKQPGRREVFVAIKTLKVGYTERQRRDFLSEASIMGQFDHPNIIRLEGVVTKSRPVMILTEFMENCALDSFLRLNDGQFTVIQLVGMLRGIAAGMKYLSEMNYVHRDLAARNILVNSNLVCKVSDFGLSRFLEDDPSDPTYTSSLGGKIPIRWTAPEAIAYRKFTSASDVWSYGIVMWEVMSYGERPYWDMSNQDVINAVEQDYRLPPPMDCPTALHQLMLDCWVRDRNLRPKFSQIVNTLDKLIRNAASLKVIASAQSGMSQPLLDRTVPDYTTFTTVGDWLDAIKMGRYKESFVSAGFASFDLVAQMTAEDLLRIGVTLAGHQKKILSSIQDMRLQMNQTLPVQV

[5] = target: T3, Ephrin type-B receptor 3 (Homo sapiens); conditions: at 10 µM
[6] = target: T4, Ephrin type-B receptor 4 (Homo sapiens) (UniProt P54760); conditions: at 1 µM
T4 sequence (whole entry): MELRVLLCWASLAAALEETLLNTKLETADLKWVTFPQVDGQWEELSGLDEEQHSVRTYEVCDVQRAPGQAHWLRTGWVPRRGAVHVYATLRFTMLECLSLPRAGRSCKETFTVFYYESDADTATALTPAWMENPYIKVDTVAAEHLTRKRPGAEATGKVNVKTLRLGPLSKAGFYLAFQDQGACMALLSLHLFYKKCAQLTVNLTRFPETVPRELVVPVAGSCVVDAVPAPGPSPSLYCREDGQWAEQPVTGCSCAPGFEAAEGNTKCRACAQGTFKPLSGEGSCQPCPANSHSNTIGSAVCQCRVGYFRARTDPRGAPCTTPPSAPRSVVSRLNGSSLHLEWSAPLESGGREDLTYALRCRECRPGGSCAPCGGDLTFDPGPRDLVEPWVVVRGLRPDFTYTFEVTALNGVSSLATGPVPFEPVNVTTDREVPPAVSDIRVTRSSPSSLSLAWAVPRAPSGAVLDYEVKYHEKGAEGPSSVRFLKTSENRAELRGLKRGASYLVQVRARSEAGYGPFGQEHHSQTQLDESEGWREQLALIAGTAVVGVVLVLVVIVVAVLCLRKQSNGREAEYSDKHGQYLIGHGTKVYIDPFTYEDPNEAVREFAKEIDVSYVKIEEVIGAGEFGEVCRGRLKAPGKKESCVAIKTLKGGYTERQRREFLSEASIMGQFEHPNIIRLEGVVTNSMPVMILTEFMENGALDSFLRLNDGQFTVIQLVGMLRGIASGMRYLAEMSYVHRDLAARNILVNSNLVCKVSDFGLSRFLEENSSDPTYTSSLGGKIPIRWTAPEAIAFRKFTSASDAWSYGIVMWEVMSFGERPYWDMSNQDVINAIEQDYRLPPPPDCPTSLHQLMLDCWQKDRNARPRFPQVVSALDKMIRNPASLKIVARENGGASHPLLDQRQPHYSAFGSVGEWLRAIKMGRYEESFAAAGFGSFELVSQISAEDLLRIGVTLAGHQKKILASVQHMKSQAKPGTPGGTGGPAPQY

[7] = target: T4, Ephrin type-B receptor 4 (Homo sapiens); conditions: at 10 µM
[8] = target: Receptor tyrosine-protein kinase erbB-4 (Homo sapiens) (UniProt Q15303); conditions: at 1 µM
[9] = target: Receptor tyrosine-protein kinase erbB-4 (Homo sapiens) (UniProt Q15303); conditions: at 10 µM
[10] = target: Focal adhesion kinase 1 (Homo sapiens) (UniProt Q05397); conditions: at 1 µM
Sequence of Focal adhesion kinase 1 (Homo sapiens) (Q05397 2-1052 limits assumed): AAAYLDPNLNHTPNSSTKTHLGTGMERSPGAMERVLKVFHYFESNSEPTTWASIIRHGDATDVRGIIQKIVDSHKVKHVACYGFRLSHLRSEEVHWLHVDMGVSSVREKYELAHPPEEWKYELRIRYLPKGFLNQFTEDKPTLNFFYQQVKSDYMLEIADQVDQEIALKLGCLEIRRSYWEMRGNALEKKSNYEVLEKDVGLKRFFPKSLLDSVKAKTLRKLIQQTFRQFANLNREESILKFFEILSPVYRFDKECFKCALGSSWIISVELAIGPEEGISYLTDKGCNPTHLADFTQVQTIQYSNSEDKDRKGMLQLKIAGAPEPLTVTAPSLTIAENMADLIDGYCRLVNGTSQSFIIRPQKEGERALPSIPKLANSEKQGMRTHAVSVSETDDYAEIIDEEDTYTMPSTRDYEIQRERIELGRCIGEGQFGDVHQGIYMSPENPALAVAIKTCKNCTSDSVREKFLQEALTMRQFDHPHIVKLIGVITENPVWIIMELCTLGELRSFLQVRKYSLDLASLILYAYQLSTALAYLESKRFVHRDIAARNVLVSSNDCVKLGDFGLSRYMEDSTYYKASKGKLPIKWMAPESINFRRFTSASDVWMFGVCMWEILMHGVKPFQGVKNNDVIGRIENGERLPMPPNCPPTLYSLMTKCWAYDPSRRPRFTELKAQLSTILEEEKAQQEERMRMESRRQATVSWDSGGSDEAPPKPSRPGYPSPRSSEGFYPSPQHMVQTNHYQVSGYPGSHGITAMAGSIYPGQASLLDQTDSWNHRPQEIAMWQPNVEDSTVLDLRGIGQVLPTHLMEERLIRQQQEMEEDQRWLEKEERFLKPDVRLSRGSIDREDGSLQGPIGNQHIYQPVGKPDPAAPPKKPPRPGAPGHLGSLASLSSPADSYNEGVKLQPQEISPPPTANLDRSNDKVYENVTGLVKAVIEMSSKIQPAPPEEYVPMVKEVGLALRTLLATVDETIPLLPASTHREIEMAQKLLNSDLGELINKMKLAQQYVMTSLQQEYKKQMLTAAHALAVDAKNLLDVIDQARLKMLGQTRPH

Sequence of Receptor tyrosine-protein kinase erbB-4 (Homo sapiens) (Q15303 whole entry): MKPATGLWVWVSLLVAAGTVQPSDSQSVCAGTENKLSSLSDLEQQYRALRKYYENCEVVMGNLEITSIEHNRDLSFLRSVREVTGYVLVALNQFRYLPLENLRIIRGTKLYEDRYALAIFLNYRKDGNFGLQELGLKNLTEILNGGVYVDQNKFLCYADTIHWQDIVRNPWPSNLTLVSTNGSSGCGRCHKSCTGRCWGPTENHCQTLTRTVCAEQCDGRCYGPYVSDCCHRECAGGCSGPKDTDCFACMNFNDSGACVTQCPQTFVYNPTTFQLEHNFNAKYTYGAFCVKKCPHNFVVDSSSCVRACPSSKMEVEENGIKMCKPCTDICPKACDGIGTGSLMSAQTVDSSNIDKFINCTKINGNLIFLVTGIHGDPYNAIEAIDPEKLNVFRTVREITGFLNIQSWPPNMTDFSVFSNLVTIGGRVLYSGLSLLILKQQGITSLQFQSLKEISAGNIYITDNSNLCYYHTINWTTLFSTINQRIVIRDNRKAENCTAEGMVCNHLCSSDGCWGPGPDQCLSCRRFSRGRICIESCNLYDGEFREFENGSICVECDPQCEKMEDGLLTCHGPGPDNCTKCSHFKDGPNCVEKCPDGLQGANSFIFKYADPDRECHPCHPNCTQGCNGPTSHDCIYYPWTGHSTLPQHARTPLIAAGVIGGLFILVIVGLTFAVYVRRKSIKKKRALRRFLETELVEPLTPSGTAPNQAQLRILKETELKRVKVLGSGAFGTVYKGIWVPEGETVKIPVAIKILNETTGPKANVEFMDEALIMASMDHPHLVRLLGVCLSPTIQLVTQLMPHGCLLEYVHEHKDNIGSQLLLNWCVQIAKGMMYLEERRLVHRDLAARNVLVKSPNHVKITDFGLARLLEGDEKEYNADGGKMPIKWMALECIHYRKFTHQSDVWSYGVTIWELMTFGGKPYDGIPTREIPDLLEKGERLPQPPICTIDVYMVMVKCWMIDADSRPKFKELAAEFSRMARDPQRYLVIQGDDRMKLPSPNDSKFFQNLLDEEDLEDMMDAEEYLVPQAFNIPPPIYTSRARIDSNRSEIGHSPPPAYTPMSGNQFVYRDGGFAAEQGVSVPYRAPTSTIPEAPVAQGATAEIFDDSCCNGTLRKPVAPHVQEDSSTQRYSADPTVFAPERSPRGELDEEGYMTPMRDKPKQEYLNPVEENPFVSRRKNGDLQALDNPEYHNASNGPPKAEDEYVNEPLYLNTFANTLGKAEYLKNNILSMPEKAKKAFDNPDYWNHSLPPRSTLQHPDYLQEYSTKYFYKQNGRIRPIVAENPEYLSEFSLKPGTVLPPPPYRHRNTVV

With Nc1ccc2ncnc(NCCc3ccc(Oc4ccccc4)cc3)c2c1 the residual activity [1] was 96%, the residual activity [2] was 111% and the residual activity [3] was 93%. The residual activity [4] was 105% (inactive), the residual activity [5] was 98% and the residual activity [6] was 96%. It also gave a residual activity [7] of 98%, a residual activity [8] of 33% and a residual activity [9] of 2%. For the same compound, the residual activity [10] was 106%.

— ChEMBL document CHEMBL2218924, “A broad activity screen in support of a chemogenomic map for kinase signalling research and drug discovery” (Biochem J, 2013)
